Assays:
Assay in all cases: PBM binding z-score (relative to random genomic background probes); higher = stronger binding; sequences stand for … in GC…GCGATTGACAGCGTAGAATGAAGG
[1] = test system: FXR:RXRa (NR concentration 270 nM, RXRa partner concentration 90 nM)
How it was run: (§1)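 Antibodies against each partner of ligand-free nuclear receptor dimers (one per run) detected binding on custom Agilent 4×180K protein-binding microarrays after 1 h incubation. The double-stranded probes had 34-nt variable regions carrying direct-repeat seeds, single-nucleotide variants, half-site ablations and random human genomic background sequences. Binding z-scores, from regression-normalized fluorescence, use the random background probes as reference.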

[2] = test system: LXRa:RXRa (NR concentration 270 nM, RXRa partner concentration 90 nM)
How it was run: as §1

[3] = test system: LXRa homodimer (NR concentration 270 nM)
How it was run: as §1

[4] = test system: LXRb:RXRa (NR concentration 270 nM, RXRa partner concentration 90 nM)
How it was run: as §1

[5] = test system: LXRb homodimer (NR concentration 270 nM)
How it was run: as §1

[6] = test system: PPARa:RXRa (NR concentration 270 nM, RXRa partner concentration 90 nM)
How it was run: as §1

[7] = test system: PPARg:RXRa (NR concentration 180 nM, RXRa partner concentration 90 nM)
How it was run: as §1

[8] = test system: PPARg:RXRa 270nM:90nM, anti-RXR (NR concentration 270 nM, RXRa partner concentration 90 nM)
How it was run: as §1

[9] = test system: PPARg:RXRa 30nM:10nM, anti-RXR (NR concentration 30 nM, RXRa partner concentration 10 nM)
How it was run: as §1

[10] = test system: PPARg:RXRa 90nM:30nM, anti-RXR (NR concentration 90 nM, RXRa partner concentration 30 nM)
How it was run: as §1

[11] = test system: PPARg:RXRa DBDmut IVT, anti-RXR (DBD mutation: RXRa K156A/R161A, NR concentration 270 nM, RXRa partner concentration 90 nM)
How it was run: as §1

[12] = test system: PPARg:RXRa IVT, anti-PPARg (NR concentration 270 nM, RXRa partner concentration 90 nM)
How it was run: as §1

[13] = test system: PPARg DBDmut:RXRa IVT, anti-PPARg (DBD mutation: PPARg1 K132A/R137A, NR concentration 270 nM, RXRa partner concentration 90 nM)
How it was run: as §1

[14] = test system: PPARg DBDmut IVT, anti-PPARg (DBD mutation: PPARg1 K132A/R137A, NR concentration 270 nM)
How it was run: as §1

[15] = test system: PPARg homodimer (NR concentration 180 nM)
How it was run: as §1

[16] = test system: PXR:RXRa (NR concentration 270 nM, RXRa partner concentration 90 nM)
How it was run: as §1

[17] = test system: PXR homodimer (NR concentration 270 nM)
How it was run: as §1

[18] = test system: RARa:RXR (NR concentration 270 nM, RXRa partner concentration 90 nM)
How it was run: as §1

[19] = test system: RARa homodimer (NR concentration 270 nM)
How it was run: as §1

[20] = test system: RARb:RXRa (NR concentration 270 nM, RXRa partner concentration 90 nM)
How it was run: as §1

Row | Sequence | PBM binding z-score [1] | PBM binding z-score [2] | PBM binding z-score [3] | PBM binding z-score [4] | PBM binding z-score [5] | PBM binding z-score [6] | PBM binding z-score [7] | PBM binding z-score [8] | PBM binding z-score [9] | PBM binding z-score [10] | PBM binding z-score [11] | PBM binding z-score [12] | PBM binding z-score [13] | PBM binding z-score [14] | PBM binding z-score [15] | PBM binding z-score [16] | PBM binding z-score [17] | PBM binding z-score [18] | PBM binding z-score [19] | PBM binding z-score [20]
1 | GTACCAAGGTGAATAGGTAGTTGATGAGTAGGCG | 0.274 | 0.228 | 0.0287 | 0.0207 | -0.534 | 0.934 | 0.795 | 0.782 | 0.189 | 0.453 | 1.51 | 1.76 | 0.536 | 0.507 | 0.398 | -0.196 | -0.0218 | 0.256 | 0.745 | 1.1
2 | ACTAGCAGGCCAAGTTTGAGTCACTCAAACAAAG | -0.527 | -0.601 | -0.503 | -0.529 | -0.797 | -0.0783 | -0.147 | -0.486 | -0.4 | -0.496 | 0.376 | 0.193 | -0.678 | 0.262 | -0.297 | -0.433 | -0.248 | -0.0649 | -1.17 | 0.293
3 | CTACCAAGGTGACCAAGGTCGTTGATTACTATTC | 0.954 | 0.863 | 0.0331 | 1.37 | -0.415 | 1.82 | 0.763 | 0.769 | -0.239 | 0.452 | 1.56 | 2.32 | -0.302 | -0.385 | 0.966 | 2.3 | 1.04 | 2.16 | -0.214 | 1.65
4 | TCATATAGGTAAAGCTGAAAGTCGAACGATATGA | 0.358 | 0.331 | -0.286 | 0.366 | -0.268 | 0.995 | 0.806 | 1.97 | 3.45 | 2.72 | 3.57 | 2.35 | 0.591 | 1.09 | -0.748 | 0.2 | -0.49 | 0.193 | -0.464 | 0.205
5 | CCTCTGAGGACAACAGGAGGTCAGAGCTGCCAGA | 1.9 | 2.12 | 1.95 | 1.33 | -0.394 | 1.88 | 0.389 | 0.288 | -0.556 | -0.276 | 0.791 | 0.943 | -0.185 | -0.809 | 1.58 | 1.87 | 0.497 | 2.39 | 0.218 | 2.9
6 | TCTGCTAGGTCAGTTCGTCAGCTAACGAGCTGCC | 0.654 | 0.387 | -0.691 | 0.0408 | 0.21 | 0.896 | 0.0243 | 1.38 | 1.37 | 1.51 | 2.26 | 2.31 | 1.01 | 0.64 | -0.455 | 0.229 | -1.06 | 0.273 | -1.33 | 3.01
7 | CTACCAAGGTGAACAAGGTCGTTTATTACTATTC | 1.5 | 1.78 | 0.765 | 2.61 | -0.00441 | 2.46 | 1.06 | 1.2 | 0.0871 | 0.818 | 2.67 | 2.5 | 0.494 | 0.322 | 1.29 | 3.07 | 2.38 | 2.12 | 0.698 | 2.26
8 | TCTCGGAGGACACGAAAGGTCAGAGCCCGACATC | 2.84 | 3.75 | 3.31 | 3 | -0.257 | 3.36 | 1.57 | 2.78 | 2.36 | 2.59 | 1.33 | 1.82 | -0.244 | -0.279 | 3.83 | 3.99 | 0.732 | 4.46 | 1.38 | 4.29
9 | CCTTACGGATCACGAGGTTATAGCACGACGAGCG | 0.639 | 1.1 | 0.818 | 1.11 | 0.481 | 1.48 | 1.06 | 0.294 | 0.0325 | 0.104 | 0.221 | 0.106 | -0.412 | 0.232 | 1.02 | 1.02 | 0.695 | 1.36 | 0.995 | 0.621
10 | ACTATTAGTTGAGACGAGGGGAACCGATAGGTTG | 0.227 | -0.0882 | -0.278 | -0.282 | 0.604 | -0.0604 | 0.569 | -0.00558 | 0.211 | 0.143 | 0.452 | 0.325 | 0.853 | 0.931 | -0.148 | -0.0512 | 0.29 | -0.00202 | 0.237 | 0.18
11 | ATCGAAAGGTCGAGGGGAGTATAGAGAAAGGGAA | 4.46 | 3.49 | 0.308 | 2.92 | 1.64 | 4.58 | 2.97 | 3.17 | 1.13 | 2.36 | 0.44 | 1.72 | 1.88 | 1.27 | 1.83 | 2.27 | 0.897 | 3.24 | 1.45 | 3.97
